# From PubChem BioAssay
# Active and inactive are the calls of the source.
# Experiments:
# [1] = binders of probe aFSTL3 on microarray, primary screen, stem cell growth factor project, biochemical, small-molecule microarray, fluorescence 635/667 (AID 1064); conditions: higher = more signal;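 also: measures binding of the biotinylated anti-FSTL3 antibody to printed compounds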
# [2] = binders from COS7 lysate, DM2A8 probe, primary screen, torsin A project, cell lysate, small-molecule microarray, fluorescence 635/667 (AID 1065); conditions: higher = more signal, COS7 lysate expressing mutant human TOR1A
# [3] = binders of probe aFGF2 on microarray, primary screen, stem cell growth factor project, biochemical, small-molecule microarray, fluorescence 635/667 (AID 1067); conditions: higher = more signal;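 also: measures binding of biotinylated aFGF2 protein to printed compounds on slides; z-score merges feature fluorescence and signal-to-noise across triplicate slides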
# [4] = binders of probe aFGF10 on microarray, primary screen, stem cell growth factor project, biochemical, small-molecule microarray, fluorescence 635/667 (AID 1071); conditions: higher = more signal;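 also: score merges 667 nm spot intensity and signal to noise from triplicate slides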
# [5] = molecular target: Neurogenic locus notch homolog protein 2 (Homo sapiens) (UniProt Q04721); assay: Notch2 binders on small-molecule microarrays, primary screen, biochemical, small-molecule microarray, 635 nm fluorescence, stem cell growth factors (AID 1073); conditions: Notch2 binding, higher = more signal
# [6] = molecular target: Pro-neuregulin-1, membrane-bound isoform (Homo sapiens) (UniProt Q02297); assay: NRG1 binders on small-molecule microarrays, primary screen, psychiatric disease protein project, biochemical, small-molecule microarray, fluorescence 635/667 (AID 1075); conditions: NRG1 binding, 635 nm fluorescence, higher = more signal;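 also: score combines 667 nm spot fluorescence with signal to noise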
# [7] = system: Neuregulin-1 EGF-like domain; assay: binders of neuregulin-1 EGF-like domain, primary screen, biochemical, small-molecule microarray, 635 nm fluorescence (AID 1081); conditions: small-molecule microarray binding, higher = more signal;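 also: binding of the protein to compounds printed on small-molecule microarray slides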
# [8] = FRG1 promoter luciferase signal modulators, primary screen, FRG1 inhibition for FSHD, cell-based, C2C12 myotubes, firefly/Renilla luciferase, luminescence (AID 1084); conditions: higher = more signal, called active from +8 up or from −8 down
# [9] = binders of probe aFST on microarray, primary screen, stem cell growth factor project, biochemical, small-molecule microarray, fluorescence 635/667 (AID 1086); conditions: higher = more signal;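 also: score merges 667 nm fluorescence with signal-to-noise of each printed compound spot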
# [10] = binders of probe aHhip on microarray, primary screen, stem cell growth factor project, biochemical, small-molecule microarray, fluorescence 635/667 (AID 1087); conditions: higher = more signal;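 also: score merges spot fluorescence at 667nm with spot signal to noise ratio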
# [11] = system: PRMT1 (protein arginine N-methyltransferase 1); assay: PRMT1 binders on small-molecule microarrays, primary screen, biochemical, small-molecule microarray, 635 nm fluorescence (AID 1088); conditions: small-molecule microarray binding, higher = more signal;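 also: binding of Prmt1 protein to compounds spotted on small-molecule microarray slides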
# [12] = yeast growth modulation, basal conditions, primary screen, YJM789 clinical isolate, OD600, 24 h (AID 1089);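 also: growth of clinical yeast isolate S. cerevisiae YJM 789 seeded 1000 cells per well; test concentration not given here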; conditions: S. cerevisiae YJM789 growth, higher = more signal, called active from +8 up or from −8 down
# [13] = fission yeast growth modulation, primary screen, strain 972, OD600, 24 h, no modulator (AID 1090);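 also: basal condition with compound alone and no growth modifier present; test concentration not given here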; conditions: S. pombe 972 growth, higher = more signal, called active from +8 up or from −8 down
# [14] = S. cerevisiae growth modulation with rapamycin, primary screen, strain BY4716, OD600, 96 h (AID 1091); conditions: higher = more signal, called active from +8 up or from −8 down; also: test concentration not given here
# [15] = molecular target: Torsin-1A-interacting protein 2 (Homo sapiens) (UniProt Q8NFQ8); assay: LULL1 binders on small-molecule microarray, primary screen, cell lysate, human LULL1 lysate, 635/667 nm fluorescence (AID 1092); conditions: hLULL1 lysate binding, 635 nm fluorescence, higher = more signal;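 also: probe is lysate of COS7 cells overexpressing human LULL1; score merges per-feature 667 nm fluorescence with signal-to-noise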
# [16] = E. coli growth modulation, two-sided OD650, primary screen, E. coli filamentation project, strain DRC41, 24 h (AID 1093); conditions: OD650, 24 h, higher = more signal, called active from +8 up or from −8 down;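 also: MC1000 strain lacking acrAB efflux and sulA so SOS filamentation is blocked; test concentration not given here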
# [17] = small-molecule microarray binders of probe aLefty2, primary screen, biochemical, biotinylated probe, 635/667 nm fluorescence (AID 1094); conditions: higher = more signal;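 also: score merges spot fluorescence near 667 nm with spot signal-to-noise ratio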
# [18] = system: Noggin (protein binding on small-molecule microarray); assay: Noggin binders on small-molecule microarray, primary screen, biochemical, 635/667 nm fluorescence (AID 1095); conditions: 635 nm fluorescence, higher = more signal;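 also: score merges 667 nm feature fluorescence with signal to noise over triplicate slides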
# [19] = molecular target: Neurogenic locus notch homolog protein 3 (Homo sapiens) (UniProt Q9UM47); assay: NOTCH3 binders on small-molecule microarray, primary screen, biochemical, 635/667 nm fluorescence (AID 1096); conditions: NOTCH3 binding, 635 nm fluorescence, higher = more signal
# [20] = small-molecule microarray binders of probe aEGFR, primary screen, biochemical, biotinylated probe, 635/667 nm fluorescence (AID 1097); conditions: higher = more signal;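 also: probe is a biotinylated anti-EGFR antibody binding compounds printed on slides; score combines fluorescence near 667 nm and signal to noise of each spot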
# Chain of Neurogenic locus notch homolog protein 3 (Homo sapiens) (Q9UM47 whole entry, looked up): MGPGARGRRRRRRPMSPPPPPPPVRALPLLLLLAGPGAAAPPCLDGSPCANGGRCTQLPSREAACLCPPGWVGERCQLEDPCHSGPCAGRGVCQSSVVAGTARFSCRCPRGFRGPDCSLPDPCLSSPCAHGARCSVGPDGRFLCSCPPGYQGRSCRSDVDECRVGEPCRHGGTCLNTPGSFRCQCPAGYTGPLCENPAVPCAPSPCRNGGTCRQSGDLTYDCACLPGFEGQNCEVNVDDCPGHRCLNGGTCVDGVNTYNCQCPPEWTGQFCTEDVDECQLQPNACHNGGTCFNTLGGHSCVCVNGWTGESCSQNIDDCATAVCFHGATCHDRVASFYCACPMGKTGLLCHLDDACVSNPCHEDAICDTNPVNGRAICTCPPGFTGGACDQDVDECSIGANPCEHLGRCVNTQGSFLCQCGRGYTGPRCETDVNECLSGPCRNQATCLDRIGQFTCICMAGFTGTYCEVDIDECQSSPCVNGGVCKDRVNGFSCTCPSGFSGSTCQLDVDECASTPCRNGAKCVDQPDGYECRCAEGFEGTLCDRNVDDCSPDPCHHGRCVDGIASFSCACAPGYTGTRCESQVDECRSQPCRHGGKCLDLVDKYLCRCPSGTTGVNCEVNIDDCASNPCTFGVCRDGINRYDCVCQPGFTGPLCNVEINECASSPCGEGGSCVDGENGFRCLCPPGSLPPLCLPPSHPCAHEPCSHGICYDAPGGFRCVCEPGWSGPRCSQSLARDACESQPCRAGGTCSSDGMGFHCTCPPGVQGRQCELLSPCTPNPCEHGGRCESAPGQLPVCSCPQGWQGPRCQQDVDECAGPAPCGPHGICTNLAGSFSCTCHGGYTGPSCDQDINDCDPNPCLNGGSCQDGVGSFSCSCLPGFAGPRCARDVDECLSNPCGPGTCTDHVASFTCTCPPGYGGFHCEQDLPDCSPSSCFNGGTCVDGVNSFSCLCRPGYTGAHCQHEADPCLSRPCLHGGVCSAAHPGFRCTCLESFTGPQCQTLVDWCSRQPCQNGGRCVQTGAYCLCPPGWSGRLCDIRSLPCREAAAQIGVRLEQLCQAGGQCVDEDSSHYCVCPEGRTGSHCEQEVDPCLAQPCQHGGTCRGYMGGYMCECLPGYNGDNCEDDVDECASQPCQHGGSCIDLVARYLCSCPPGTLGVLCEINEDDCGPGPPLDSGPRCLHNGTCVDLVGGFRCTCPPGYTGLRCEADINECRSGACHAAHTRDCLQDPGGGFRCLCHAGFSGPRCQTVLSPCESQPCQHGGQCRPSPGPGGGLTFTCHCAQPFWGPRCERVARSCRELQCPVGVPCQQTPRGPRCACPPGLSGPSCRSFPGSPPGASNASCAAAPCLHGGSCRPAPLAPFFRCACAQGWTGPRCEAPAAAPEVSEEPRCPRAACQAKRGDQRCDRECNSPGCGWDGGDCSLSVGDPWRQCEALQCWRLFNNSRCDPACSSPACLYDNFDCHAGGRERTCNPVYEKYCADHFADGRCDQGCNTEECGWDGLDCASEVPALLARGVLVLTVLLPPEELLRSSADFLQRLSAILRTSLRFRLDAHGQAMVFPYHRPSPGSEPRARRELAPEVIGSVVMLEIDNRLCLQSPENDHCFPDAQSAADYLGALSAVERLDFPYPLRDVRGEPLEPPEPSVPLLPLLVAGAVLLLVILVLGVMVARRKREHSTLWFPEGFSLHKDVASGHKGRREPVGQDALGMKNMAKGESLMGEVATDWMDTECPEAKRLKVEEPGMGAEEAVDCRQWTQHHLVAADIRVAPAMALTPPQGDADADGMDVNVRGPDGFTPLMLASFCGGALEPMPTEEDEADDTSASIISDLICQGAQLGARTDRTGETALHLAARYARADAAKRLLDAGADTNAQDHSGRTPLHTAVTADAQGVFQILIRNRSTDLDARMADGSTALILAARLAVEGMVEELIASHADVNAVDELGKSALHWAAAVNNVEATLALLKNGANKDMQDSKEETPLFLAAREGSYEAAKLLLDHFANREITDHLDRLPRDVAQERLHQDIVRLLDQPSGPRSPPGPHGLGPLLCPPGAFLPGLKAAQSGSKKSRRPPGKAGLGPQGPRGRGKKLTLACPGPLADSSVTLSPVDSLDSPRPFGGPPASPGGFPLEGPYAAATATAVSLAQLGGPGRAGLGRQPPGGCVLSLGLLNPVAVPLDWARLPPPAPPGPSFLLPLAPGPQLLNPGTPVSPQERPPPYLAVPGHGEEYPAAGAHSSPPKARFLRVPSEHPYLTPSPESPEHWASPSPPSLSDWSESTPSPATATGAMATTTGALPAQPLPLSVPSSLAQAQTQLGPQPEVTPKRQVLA
# Chain of Neurogenic locus notch homolog protein 2 (Homo sapiens) (Q04721 whole entry, looked up, canonical isoform): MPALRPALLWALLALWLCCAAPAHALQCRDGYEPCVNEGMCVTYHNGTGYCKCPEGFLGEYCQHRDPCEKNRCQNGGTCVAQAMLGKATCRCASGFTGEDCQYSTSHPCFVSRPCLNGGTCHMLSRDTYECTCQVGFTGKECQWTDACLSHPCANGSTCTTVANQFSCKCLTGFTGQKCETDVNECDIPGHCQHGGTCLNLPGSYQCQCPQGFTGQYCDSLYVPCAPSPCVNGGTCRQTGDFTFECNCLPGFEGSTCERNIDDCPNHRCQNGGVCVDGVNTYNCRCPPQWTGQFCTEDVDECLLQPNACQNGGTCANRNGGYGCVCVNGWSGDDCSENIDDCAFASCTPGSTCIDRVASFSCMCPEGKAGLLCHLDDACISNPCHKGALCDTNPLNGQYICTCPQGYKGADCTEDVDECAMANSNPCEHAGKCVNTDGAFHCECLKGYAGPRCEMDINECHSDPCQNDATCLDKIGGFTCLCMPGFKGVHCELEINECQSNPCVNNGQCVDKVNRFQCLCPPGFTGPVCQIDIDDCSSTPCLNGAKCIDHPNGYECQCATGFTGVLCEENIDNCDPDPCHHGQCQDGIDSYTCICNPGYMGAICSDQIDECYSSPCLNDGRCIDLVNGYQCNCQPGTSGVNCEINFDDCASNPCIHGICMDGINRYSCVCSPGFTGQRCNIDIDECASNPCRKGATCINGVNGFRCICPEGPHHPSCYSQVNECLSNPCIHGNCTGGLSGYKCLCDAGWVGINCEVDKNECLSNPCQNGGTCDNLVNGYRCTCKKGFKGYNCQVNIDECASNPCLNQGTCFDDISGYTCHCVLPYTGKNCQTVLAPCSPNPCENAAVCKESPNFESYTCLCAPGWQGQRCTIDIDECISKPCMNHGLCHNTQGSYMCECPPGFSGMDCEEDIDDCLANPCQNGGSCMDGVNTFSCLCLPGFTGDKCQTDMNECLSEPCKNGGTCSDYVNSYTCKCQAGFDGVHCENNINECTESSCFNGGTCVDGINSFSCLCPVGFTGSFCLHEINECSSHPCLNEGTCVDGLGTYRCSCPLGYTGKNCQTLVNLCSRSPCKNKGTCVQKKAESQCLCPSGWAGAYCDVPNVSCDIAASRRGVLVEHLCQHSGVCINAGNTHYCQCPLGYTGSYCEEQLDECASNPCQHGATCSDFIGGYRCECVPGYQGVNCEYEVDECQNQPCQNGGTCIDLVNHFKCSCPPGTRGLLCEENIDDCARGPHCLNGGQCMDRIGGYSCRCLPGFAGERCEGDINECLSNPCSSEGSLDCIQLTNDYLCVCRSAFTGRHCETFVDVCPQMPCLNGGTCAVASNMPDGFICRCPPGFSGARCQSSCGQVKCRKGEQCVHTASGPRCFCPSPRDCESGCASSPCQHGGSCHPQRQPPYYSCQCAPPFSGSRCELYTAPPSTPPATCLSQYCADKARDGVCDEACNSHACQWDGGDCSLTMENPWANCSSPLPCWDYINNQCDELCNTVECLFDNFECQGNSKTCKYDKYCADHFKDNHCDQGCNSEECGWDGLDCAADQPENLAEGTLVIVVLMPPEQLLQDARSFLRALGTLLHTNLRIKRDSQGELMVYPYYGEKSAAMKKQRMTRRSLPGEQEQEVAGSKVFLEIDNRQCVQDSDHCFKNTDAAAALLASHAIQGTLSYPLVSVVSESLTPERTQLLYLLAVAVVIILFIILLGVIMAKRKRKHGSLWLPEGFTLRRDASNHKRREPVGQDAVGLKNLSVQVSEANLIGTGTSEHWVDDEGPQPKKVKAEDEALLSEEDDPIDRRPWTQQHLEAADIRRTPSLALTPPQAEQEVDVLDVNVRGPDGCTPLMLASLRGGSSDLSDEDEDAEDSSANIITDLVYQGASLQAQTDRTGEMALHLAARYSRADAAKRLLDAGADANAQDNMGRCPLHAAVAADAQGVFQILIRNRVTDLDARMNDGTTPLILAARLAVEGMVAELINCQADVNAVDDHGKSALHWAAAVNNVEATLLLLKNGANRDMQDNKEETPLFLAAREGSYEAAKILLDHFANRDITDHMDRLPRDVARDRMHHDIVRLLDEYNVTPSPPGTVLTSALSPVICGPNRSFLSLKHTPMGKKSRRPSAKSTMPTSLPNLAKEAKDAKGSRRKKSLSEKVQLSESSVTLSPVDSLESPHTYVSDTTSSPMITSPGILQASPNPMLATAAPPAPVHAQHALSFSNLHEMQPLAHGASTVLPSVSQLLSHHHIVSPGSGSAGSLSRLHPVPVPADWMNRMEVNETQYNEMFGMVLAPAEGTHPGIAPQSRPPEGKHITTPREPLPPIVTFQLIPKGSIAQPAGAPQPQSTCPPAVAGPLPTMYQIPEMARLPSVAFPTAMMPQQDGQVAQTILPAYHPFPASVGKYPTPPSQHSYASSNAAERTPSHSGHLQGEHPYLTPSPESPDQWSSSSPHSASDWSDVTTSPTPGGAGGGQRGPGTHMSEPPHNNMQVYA
Structure (SMILES),composite z-score [1],composite z-score [2],composite z-score [3],composite z-score [4],composite z-score [5],composite z-score [6],composite z-score [7],z-score [8],composite z-score [9],composite z-score [10],composite z-score [11],z-score [12],z-score [13],z-score [14],composite z-score [15],z-score [16],composite z-score [17],composite z-score [18],composite z-score [19],composite z-score [20]
COCCn1c(C(=O)N2CCCC2)cc2c1C[C@H]1CN(C(=O)c3ccccc3)[C@@](Cc3ccc(OC)cc3)(C(=O)OC)[C@@H]21,1.42,1.86,0.264,0.43,1.64,2.12,0.905,-1.1 (inactive),0.602,-0.0994,0.0027,-2.08 (inactive),0.422 (inactive),-0.651 (inactive),1.72,0.0251 (inactive),0.656,-0.843,1.1,0.147
CCCNC(=O)[C@@]1(c2ccc([N+](=O)[O-])cc2)CC(=O)N(CC23CC4CC(CC(C4)C2)C3)[C@@H]1c1ccc(CO)cc1I,0.188,0.388,-0.0644,0.0889,0.906,0.133,1.01,-2.05 (inactive),0.171,0.31,1.14,0.804 (inactive),1 (inactive),5.52 (inactive),1.53,0.136 (inactive),0.0962,0.367,0.243,0.141
C=C(/C(=C/C[C@@H](OC(=O)c1ccncc1)c1ccc(CO)o1)c1cc(C(=O)OC)ccc1OC)C(C)C,-0.441,1.46,-0.0226,0.901,0.974,1.15,0.954,-1.13 (inactive),0.377,0.0373,1.53,0.523 (inactive),-1.28 (inactive),-0.414 (inactive),2.47,0.481 (inactive),-0.129,0.855,1.03,0.0073
Cc1ccc(S[C@]2(C(=O)NCc3ccccc3)CC(=O)N(Cc3cc(C(F)(F)F)cc(C(F)(F)F)c3)[C@@H]2c2ccc(CO)cc2)cc1,-0.989,-0.779,-0.172,-0.596,-0.885,0.57,0.246,-0.588 (inactive),-0.0847,-0.362,1.34,1.04 (inactive),-0.27 (inactive),0.521 (inactive),1.94,-0.764 (inactive),-0.225,0.0043,-0.132,-0.325
CCOC(=O)C[C@H]1[C@H](OC(=O)c2ccc(C(=O)c3ccccc3)cc2)[C@@H](NC(=O)c2ccc3ccccc3n2)c2cc(OCCCO)ccc2N1C(=O)c1ccc2ccccc2n1,-0.153,0.0772,-0.16,0.56,0.876,1,0.421,-2.18 (inactive),0.845,-0.201,0.424,0.179 (inactive),0.0242 (inactive),0.418 (inactive),1.34,1.12 (inactive),0.109,0.192,0.486,0.0746
